Like-named read-outs stand apart in the source and are kept apart here.

Common to all, as to set-up: species or system human, MV4-11 + K-562 + COLO205 + SK-N-BE2 + OVCAR-8
The subject of test [1] is MAPKAPK2. Particulars: read-out: apparent Kd, n = 1.
Test [2] relates to ATR. The conditions noted are these: read-out: apparent Kd, n = 1.
The test system of test [3] is FGFR1. The conditions noted are these: read-out: apparent Kd, n = 1.
Test [4] deals with FRK. Particulars: read-out: apparent Kd, n = 1.
Test [5] deals with ULK3. Particulars: read-out: apparent Kd, n = 1.
Test [6] deals with JAK2. Particulars: read-out: apparent Kd, n = 1.
Test [7] relates to NLK. The conditions noted are these: read-out: apparent Kd, n = 1.
Test [8] has as its system ACAD11. The conditions noted are these: read-out: apparent Kd, compound concentrations: 100 nM and 1000 nM (sheet 'Samples'), n = 1.
Test [9] has as its system NQO2. Particulars: read-out: apparent Kd, n = 1.
In test [10] the test system is JAK1. The conditions noted are these: read-out: apparent Kd; compound concentrations: 100 nM and 1000 nM (sheet 'Samples'), CATDS: 7.5180270628035497E-3; n = 1.
The test system of test [11] is CDK5. Particulars: read-out: apparent Kd, compound concentrations: 100 nM and 1000 nM (sheet 'Samples'), n = 1.
In test [12] the test system is T1, DJA1.
T1 construct: gene DNAJA1
The conditions noted are these: read-out: apparent Kd, compound concentrations: 100 nM and 1000 nM (sheet 'Samples'), n = 1.

In test [13] the test system is PIK3CA. The conditions noted are these: read-out: apparent Kd; compound concentrations: 100 nM and 1000 nM (sheet 'Samples'), CATDS: 0.11596893366526; n = 1.
Test [14] relates to CDK6. The conditions noted are these: read-out: apparent Kd, n = 1.
The test system of test [15] is IRAK4. The conditions noted are these: read-out: apparent Kd, n = 1.
In test [16] the test system is CDC7. The conditions noted are these: read-out: apparent Kd, compound concentrations: 100 nM and 1000 nM (sheet 'Samples'), n = 1.
Test [17] has as its system MAP2K1. The conditions noted are these: read-out: apparent Kd, compound concentrations: 100 nM and 1000 nM (sheet 'Samples'), n = 1.
In test [18] the test system is MAP4K1. The conditions noted are these: read-out: apparent Kd; compound concentrations: 100 nM and 1000 nM (sheet 'Samples'), CATDS: 1.18408436386705E-2; n = 1.
Test [19] has as its system STK26. Particulars: read-out: apparent Kd; compound concentrations: 100 nM and 1000 nM (sheet 'Samples'), CATDS: 1.4283028006721699E-2; n = 1.
Setting [20] is: compound concentrations:100 nM and 1000 nM (sheet 'Samples').

For `Fc1ccc(-c2c(-c3ccncc3)[nH]c3cccnc23)cc1` [RO1153853-000], the potency estimated from few doses in test [1] (compound concentrations: 100 nM and 1000 nM (sheet 'Samples'), CATDS: 8.5753103075807094E-2) was 0.373 µM.

As to `O=C1NC(=O)C(N2CCc3ccccc32)=C1c1ccccc1Cl` [SB-373598], the potency estimated from few doses in test [2] (setting [20]) was 0.605 µM; in test [3] (setting [20]), 1.25 µM; in test [4] (setting [20]), 0.33 µM; in [5] (setting [20]) it was 1.45 µM.

Take `Cl.NCc1ccc(-c2nc(-c3ccc(Cl)c(O)c3)c(-c3ccncc3)[nH]2)cc1` [SB-476429-A]: the potency estimated from few doses in test [6] (setting [20]) is 0.347 µM; in test [1] (setting [20]), 0.0948 µM.

`CCn1c(-c2nonc2N)nc2c(C#CC(C)(C)O)nc(CN3CCCC3)cc21` [GSK1000163A]: the potency estimated from few doses in test [7] (compound concentrations: 100 nM and 1000 nM (sheet 'Samples'), CATDS: 0.163177352109245) is 1.98 µM.

On to `CN(c1ccc(NC(=O)N2CCN(CCCN3CCOCC3)CC2)cc1)c1ccnc(Nc2ccc(CS(C)(=O)=O)cc2)n1.Cl` [GW830899A], for which the potency estimated from few doses was 2.06 µM in test [8] (CATDS: 1.8100646511475499E-2); 0.552 µM in [9] (compound concentrations: 100 nM and 1000 nM (sheet 'Samples'), CATDS: 3.2370847772948297E-2); 1.01 µM in test [5] (compound concentrations: 100 nM and 1000 nM (sheet 'Samples'), CATDS: 2.3659630965279298E-2).

With `CCOC(=O)N1CCC(n2cnc(-c3ccc(F)cc3)c2-c2ccnc(N)n2)CC1` [SB-219952], the potency estimated from few doses in test [8] (CATDS: 8.6091938729062605E-3) is 1.33 µM; in [3] (compound concentrations: 100 nM and 1000 nM (sheet 'Samples'), CATDS: 8.7030488552416706E-3) it was 1.28 µM; in test [4] (compound concentrations: 100 nM and 1000 nM (sheet 'Samples'), CATDS: 9.3147950048740498E-3) it was 1.05 µM; in test [1] (compound concentrations: 100 nM and 1000 nM (sheet 'Samples'), CATDS: 4.5642459422858099E-2), 0.0607 µM; in [7] (compound concentrations: 100 nM and 1000 nM (sheet 'Samples'), CATDS: 4.0230749785041403E-2), 0.0727 µM; in test [5] (compound concentrations: 100 nM and 1000 nM (sheet 'Samples'), CATDS: 8.4106356024223894E-3), 1.43 µM.

Turning to `O=C1N=C(NCCc2ccc(Cl)cc2)S/C1=C\c1ccc2ncccc2c1` [RO4498479-000], the potency estimated from few doses in test [8] (CATDS: 8.46933106207029E-3) was 0.852 µM; in test [3] (compound concentrations: 100 nM and 1000 nM (sheet 'Samples'), CATDS: 8.1769993071202692E-3) it was 0.946 µM; in test [4] (compound concentrations: 100 nM and 1000 nM (sheet 'Samples'), CATDS: 1.0205973298365501E-2) it was 0.53 µM; in [10], 1.24 µM; in test [5] (compound concentrations: 100 nM and 1000 nM (sheet 'Samples'), CATDS: 8.2720873677068606E-3) it was 0.913 µM.

Take `Cl.ON=C1CCc2cc(-c3nc(C4CCNCC4)[nH]c3-c3ccncc3)ccc21` [SB-614067-R]: in [1] (setting [20]), the potency estimated from few doses is 0.874 µM.

Regarding `Cc1ccc(Nc2ccnc(Nc3ccc4c(c3)CS(=O)(=O)C4)n2)cc1O.Cl` [GW579362A], the potency estimated from few doses in [11] (CATDS: 3.4142296648309298E-2) is 0.844 µM; in [7] (compound concentrations: 100 nM and 1000 nM (sheet 'Samples'), CATDS: 6.6652285634060698E-2), 0.208 µM; in test [5] (compound concentrations: 100 nM and 1000 nM (sheet 'Samples'), CATDS: 3.7183394564858599E-2) it was 0.681 µM.

Consider `COc1cccc2c(-c3ccncc3)c(-c3ccc(F)cc3)nn12` [GW468513X], for which the potency estimated from few doses in test [12] (CATDS: 3.8361892236094597E-2) was 1.52 µM; in [1] (compound concentrations: 100 nM and 1000 nM (sheet 'Samples'), CATDS: 0.11200666699730499) it was 0.0806 µM.

`CN(c1ccc(NC(=O)NCCN2CCOCC2)cc1)c1ccnc(Nc2ccc(CS(C)(=O)=O)cc2)n1.Cl` [GW830365A]: the potency estimated from few doses in test [13] is 0.201 µM.

Regarding `CN(C)CC(O)COc1ccc(Nc2nccc(-c3cnn4nc(N5CCOCC5)ccc34)n2)cc1` (stereo not shown) [GW767488X], the potency estimated from few doses in test [14] (setting [20]) is 1.05 µM; in test [15] (setting [20]), 1.63 µM; in test [7] (setting [20]) it was 2.18 µM; in [9] (setting [20]), 1.23 µM.

As to `CS(=O)(=O)Nc1cccc(-c2ccc3c(NC(=O)C4CC4)n[nH]c3c2)c1` [SB-742864], the potency estimated from few doses in test [12] (CATDS: 0.110016860770891) is 1.63 µM.

For the molecule `O=C1N=C(NCc2cccs2)O/C1=C\c1ccc2ncccc2c1` [RO4624208-000], in [16] (CATDS: 4.51819013017992E-2), the potency estimated from few doses was 2.1 µM.

As to `COc1cc(Nc2nccc(N3CCC(NC(=O)c4cccc(NC(C)=O)c4)C3)n2)cc(OC)c1OC` (stereo not shown) [GSK1379754A], the potency estimated from few doses in test [5] (compound concentrations: 100 nM and 1000 nM (sheet 'Samples'), CATDS: 9.2169068852455793E-2) was 1.39 µM.

In the case of `c1cnn2ncc(-c3ccnc(Nc4ccc5c(c4)OCCO5)n3)c2c1` [GW806290X], the potency estimated from few doses is 1.39 µM in [14] (compound concentrations: 100 nM and 1000 nM (sheet 'Samples'), CATDS: 2.20968603607638E-2); 1.73 µM in [17] (CATDS: 2.0774102889224599E-2).

As for `O=C(O)C(F)(F)F.O=c1[nH]ccc2nc(N[C@@H]3CCNC3)nc(Nc3ccc4c(c3)S(=O)(=O)CC4)c12` [GSK2181306A], the potency estimated from few doses in test [8] (CATDS: 2.2275059319964801E-2) was 0.145 µM; in test [16] (CATDS: 3.8653220202105501E-2) it was 0.0571 µM; in [11] (CATDS: 1.15516504850929E-2), 0.571 µM; in [6] (compound concentrations: 100 nM and 1000 nM (sheet 'Samples'), CATDS: 1.0295673104193499E-2), 0.781 µM; in test [17] (CATDS: 9.6647970877986305E-3), 0.947 µM; in [18] it was 0.536 µM. For the same molecule, the potency estimated from few doses in [5] (compound concentrations: 100 nM and 1000 nM (sheet 'Samples'), CATDS: 1.2312862576378401E-2) was 0.487 µM.

Turning to `CCn1c(-c2cccnc2O)nc2cnccc21` [SB-736715], the potency estimated from few doses in test [2] (compound concentrations: 100 nM and 1000 nM (sheet 'Samples'), CATDS: 1.78741670317108E-2) was 0.919 µM; in test [12] (CATDS: 1.9156343081097999E-2) it was 0.812 µM; in test [4] (compound concentrations: 100 nM and 1000 nM (sheet 'Samples'), CATDS: 1.6945625051929199E-2), 1.01 µM; in [15] (compound concentrations: 100 nM and 1000 nM (sheet 'Samples'), CATDS: 1.2053772539955101E-2) it was 2.16 µM; in test [17] (CATDS: 1.2472945477492101E-2) it was 1.98 µM; in test [7] (compound concentrations: 100 nM and 1000 nM (sheet 'Samples'), CATDS: 1.3463251782528499E-2), 1.64 µM. In addition, the potency estimated from few doses in [19] is 1.44 µM.

The values above are taken from article PMC11062922 (Nature Chemical Biology, 2023).
